The text below walks through data of PubChem BioAssay (Tox21).

The nature of test [1]: Nuclear factor erythroid 2-related factor 2/antioxidant responsive element (Nrf2/ARE) small molecule agonists: luciferase reporter gene qHTS assay in human keratinocytes (AID 1919969). Note: nearly all actives have a fitted effect of over 35% in size. Note: potency is the fitted concentration of half-maximal effect.
Test [2] has as its target Gonadotropin-releasing hormone receptor (Homo sapiens) (UniProt P30968). The test is described as follows: Human gonadotropin-releasing hormone receptor (GnRHR) small molecule agonists, calcium flux assay in GnRHR-HEK293 cells (AID 1920063). Note: nearly all actives have a fitted effect of over 35% in size. The method in brief:
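HEK293 cells stably expressing human GnRHR were dye-loaded for 1 h at 37 C. Compound was added in agonist mode and fluorescence (Ex/Em 480/540) recorded kinetically for 3 min. Fifteen concentrations, triplicates.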
On the technique in general: Calcium assays in cells follow changes in intracellular calcium, usually with a dye or a luminescent sensor.

The target in test [3] is KiSS-1 receptor (Homo sapiens) (UniProt Q969F8). The test is described as follows: Human kisspeptin (KISS1R) small molecule agonists, calcium flux assay in KISS1R-HEK293 cells (AID 1920064; active = well fitted activation curve with a large enough effect in the repeat runs). The method in brief: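 HEK293 cells stably expressing human KISS1R were loaded with calcium dye for 1 h at 37 C, then given compound; fluorescence (Ex/Em 480/540) was read kinetically for 3 min. Fifteen concentrations, triplicate.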

A short description of test [4]: G protein-coupled receptor (GPCR) small molecule agonists, calcium flux assay: HEK293 wild type cell line counter screen (AID 1920065). Put shortly:
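Wild-type HEK293 cells plated 18 h, loaded with calcium dye 1 h at 37 C, then compounds added in agonist mode (ATP as positive control). Kinetic fluorescence Ex/Em 480/540 recorded 3 min at 1 sec intervals; 15 concentrations, triplicate.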

The nature of test [5]: p53 small molecule agonists, cell-based qHTS assay with rat liver microsomes: qHTS cell viability counter screen (AID 1963580). Note: nearly all actives have a fitted effect of over 45% in size. The method in brief: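 Intracellular ATP, by CellTiter-Glo luminescence, defines viability. HCT-116 p53RE-bla cells, 4,000 per well, were compound-treated in the presence of rat liver microsomes and NADPH for 16 h at 37 C.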
A short description of test [6]: p53 small molecule agonists, cell-based qHTS assay: qHTS cell viability counter screen (AID 1963581). Note: nearly all actives have a fitted effect of over 45% in size. The method in brief: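 p53RE-bla HCT-116 cells, compounds added 5 h after plating and incubated 16 h at 37 C. Cytotoxicity measured in the same wells as intracellular ATP by CellTiter-Glo luminescence after 30 min at room temperature.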
Test [7] concerns the target 5-hydroxytryptamine receptor 2A (Homo sapiens) (UniProt P28223). The test is described as follows: 5-hydroxytryptamine receptor 2A (HTR2A) small molecule antagonists, cell-based qHTS assay (AID 1963586). Note: nearly all actives have a fitted effect of over 45% in size. Note: potency is the fitted concentration of half-maximal effect. Put shortly: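 Antagonist-mode intracellular calcium assay: DOI (4 nM) added after 5 min compound pre-incubation at room temperature to dye-loaded HTR2A-CHO cells. Fluorescence followed for 3 min, sampled every second.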
In general terms: qHTS replaces the single test concentration by a dilution series.

Test [8] has the same target. The test is described as follows: 5-hydroxytryptamine receptor 2A (HTR2A) small molecule agonists, cell-based qHTS assay (AID 1963587). Note: nearly all actives have a fitted effect of over 30% in size. Note: potency is the fitted concentration of half-maximal effect. Put shortly:
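Kinetic calcium-flux fluorescence (2 min, 1 sec intervals) after compound addition in agonist mode. HTR2A-CHO cells were cultured 18 h, then dye-loaded 1 h at 37 C.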

Test [9] concerns the target Muscarinic acetylcholine receptor M1 (Homo sapiens) (UniProt P11229). Briefly: Cholinergic receptor muscarinic 1 (CHRM1) small molecule antagonists, cell-based qHTS assay (AID 1963588). Note: nearly all actives have a fitted effect of over 40% in size. Note: potency is the fitted concentration of half-maximal effect. The method in brief: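 CHRM1-CHO calcium-flux assay, antagonist mode. Cells were seeded 18 h, dye-loaded 1 h at 37 C and given compound for 5 min at RT, then acetylcholine was added at 50nM. FDSS fluorescence was read 3 min; 15 concentrations, three runs.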

The target is the same in test [10]. Briefly: Cholinergic receptor muscarinic 1 (CHRM1) small molecule agonists, cell-based qHTS assay (AID 1963589). Note: nearly all actives have a fitted effect of over 35% in size. Put shortly:
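CHO cells stably expressing human CHRM1 were loaded with calcium dye for 1 h at 37 C, then compound was added in agonist mode. Intracellular calcium fluorescence was followed kinetically at 1 s intervals. Fifteen concentrations were tested in three independent runs.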

Test [11] concerns the target Beta-2 adrenergic receptor (Homo sapiens) (UniProt P07550). The test is described as follows: Adrenergic beta2 receptor (ADRB2) small molecule antagonists, cell-based qHTS assay (AID 1963592). Note: series mostly up to about 92 µM; nearly all actives have a fitted effect of over 50% in size. The method in brief:
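Cells (CHO, stable ADRB2 overexpression) incubated 18-20hr at 37C; compounds added from DMSO; agonist mix (1nM isoproterenol, 100uM IBMX, 25uM Ro-20-1724) added; 0.5hr RT; d2-cAMP and anti-cAMP-cryptate added; 1hr RT; 665/615 nm read.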

The target is the same in test [12]. The test is described as follows: Adrenergic beta2 receptor (ADRB2) small molecule agonists, cell-based qHTS assay (AID 1963593).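 Note: CHO cells stably overexpressing human ADRB2.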 The method in brief: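 CHO cells stably over-expressing ADRB2 were plated overnight at 37C, then dosed with compounds plus a stimulation mix containing 100uM IBMX and 25uM Ro-20-1724 for 0.5hr at room temperature. cAMP was measured by HTRF competition, 1hr.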

Test [13] has as its target D(2) dopamine receptor (Homo sapiens) (UniProt P14416). The test is described as follows: Dopamine D2 receptor (DRD2) small molecule agonists, cell-based qHTS assay (AID 1963594). Note: nearly all actives have a fitted effect of over 35% in size. Put shortly:
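cAMP accumulation in DRD2-HEK293 cells measured by HTRF after 1 h detection; compounds added 10 min before NKH477 (200nM […]) forskolin-analogue stimulation, 30 min at room temperature, with Ro20-1724 present at 0.1 mM final.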

For test [14] the target is unchanged. Briefly: Dopamine D2 receptor (DRD2) small molecule antagonists, cell-based qHTS assay (AID 1963595; active = well fitted inhibition curve with a large enough effect in the signal ratio in the repeat runs, with a control signal flat; the % refers to the signal ratio). Put shortly:
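HEK293 cells stably expressing DRD2, preincubated with 0.1 mM Ro20-1724 and compounds 10 min, were stimulated with 200 nM NKH477 plus 12 nM quinpirole for 30 min at room temperature; cAMP measured by HTRF (665/620 nm).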

The nature of test [15]: p53 small molecule agonists, cell-based qHTS assay with human liver microsomes: qHTS cell viability counter screen (AID 1963579). Note: nearly all actives have a fitted effect of over 45% in size. The method in brief:
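After the 460/530 nm beta-lactamase read, CellTiter-Glo was added to the same wells and luminescence measured after 30 min at room temperature, giving viability of p53RE-bla cells treated 16 h with compounds plus microsomes and NADPH.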

Test [16] can be described thus: cAMP Responsive Elements (CRE) small molecule agonists, cell-based qHTS assay (AID 1963590). The method in brief:
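CRE-bla HEK 293T cells, 2,000/well in DMEM with 10% dialyzed FBS and 25 mM HEPES, pre-incubated 18 h at 37 C, then exposed to compound 3 h at 37 C. Beta-lactamase reporter read with LiveBLAzer B/G FRET substrate after 2 h at room temperature.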

A short description of test [17]: p53 small molecule agonists, cell-based qHTS assay (AID 1963582; active = well fitted activation curve with a large enough effect in the signal ratio in the repeat runs, not every such curve was filed as active; the % refers to the signal ratio). The method in brief:
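p53RE-bla reporter cells, compounds added in DMSO after 5 h plating, incubated 16 h at 37 C. Beta-lactamase read via 2 h room-temperature LiveBLAzer B/G FRET substrate, fluorescence intensity.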

Test [18] in a line: cAMP Responsive Elements (CRE) small molecule antagonists, cell-based qHTS assay (AID 1963591; active = well fitted inhibition curve with a large enough effect in the signal ratio in the repeat runs, not every such curve was filed as active; the % refers to the signal ratio). The method in brief:
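CRE-bla HEK293T cells plated 18 h, then given compound plus NKH477 at 0.25 uM final for 3 h at 37C. Beta-lactamase reporter read with LiveBLAzer B/G FRET substrate after 2 h at room temperature.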

A short description of test [19]: p53 small molecule agonists, cell-based qHTS assay with human liver microsomes (AID 1963577).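 Note: p53 response element beta-lactamase reporter cells with liver microsomes plus NADPH.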 The method in brief: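 Steps: plate p53RE-bla cells, incubate 5 h at 37 C; add compound in DMSO; add microsomes (0.5 mg/mL final) and NADPH (0.5 mg/mL final); incubate 16 h at 37 C; add LiveBLAzer, 2 h RT; read fluorescence.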
A short description of test [20]: p53 small molecule agonists, cell-based qHTS assay with rat liver microsomes (AID 1963578). Put shortly: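 Metabolic activation is supplied by rat liver microsomes with NADPH (each 0.5 mg/mL final). p53RE-bla cells incubate with compound 16 h at 37 C; reporter activity is measured by LiveBLAzer fluorescence.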

Inconclusive results are not listed. Active and inactive are the calls of the source. Unless noted, calls come from the whole dose curve.

Gonadotropin-releasing hormone receptor (Homo sapiens), sequence (P30968 whole entry, looked up): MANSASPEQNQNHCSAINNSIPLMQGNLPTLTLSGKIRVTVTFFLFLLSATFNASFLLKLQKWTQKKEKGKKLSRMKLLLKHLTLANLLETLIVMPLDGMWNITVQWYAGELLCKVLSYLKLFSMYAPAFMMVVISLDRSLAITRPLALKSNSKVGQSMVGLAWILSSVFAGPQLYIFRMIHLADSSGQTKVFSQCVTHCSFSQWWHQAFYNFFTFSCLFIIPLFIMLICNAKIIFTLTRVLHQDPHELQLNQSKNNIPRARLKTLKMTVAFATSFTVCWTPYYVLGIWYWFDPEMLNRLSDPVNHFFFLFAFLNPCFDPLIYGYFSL
5-hydroxytryptamine receptor 2A (Homo sapiens), sequence (P28223 whole entry, looked up): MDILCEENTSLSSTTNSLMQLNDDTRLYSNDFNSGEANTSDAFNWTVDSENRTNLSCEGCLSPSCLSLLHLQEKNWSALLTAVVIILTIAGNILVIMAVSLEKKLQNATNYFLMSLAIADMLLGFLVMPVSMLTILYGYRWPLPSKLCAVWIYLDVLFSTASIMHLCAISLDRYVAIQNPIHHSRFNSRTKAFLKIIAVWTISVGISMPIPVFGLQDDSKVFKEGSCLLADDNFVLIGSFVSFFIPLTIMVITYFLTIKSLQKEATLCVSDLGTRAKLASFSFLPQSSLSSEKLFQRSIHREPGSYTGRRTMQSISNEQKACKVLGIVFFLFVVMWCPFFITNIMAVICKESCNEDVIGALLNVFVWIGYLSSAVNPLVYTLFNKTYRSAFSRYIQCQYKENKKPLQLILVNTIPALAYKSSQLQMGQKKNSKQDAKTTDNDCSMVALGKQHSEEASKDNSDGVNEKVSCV
KiSS-1 receptor (Homo sapiens), sequence (Q969F8 whole entry, looked up): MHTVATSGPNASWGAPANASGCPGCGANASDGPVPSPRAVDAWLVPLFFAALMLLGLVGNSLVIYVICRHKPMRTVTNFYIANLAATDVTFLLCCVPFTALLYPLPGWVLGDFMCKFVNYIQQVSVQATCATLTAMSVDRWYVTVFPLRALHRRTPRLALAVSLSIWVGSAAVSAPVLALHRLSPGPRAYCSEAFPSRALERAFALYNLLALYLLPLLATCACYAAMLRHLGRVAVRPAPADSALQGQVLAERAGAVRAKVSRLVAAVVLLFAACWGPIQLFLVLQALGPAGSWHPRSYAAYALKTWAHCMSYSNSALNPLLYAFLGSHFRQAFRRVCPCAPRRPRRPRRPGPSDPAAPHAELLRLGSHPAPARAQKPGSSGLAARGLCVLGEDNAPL
Beta-2 adrenergic receptor (Homo sapiens), sequence (P07550 whole entry, looked up): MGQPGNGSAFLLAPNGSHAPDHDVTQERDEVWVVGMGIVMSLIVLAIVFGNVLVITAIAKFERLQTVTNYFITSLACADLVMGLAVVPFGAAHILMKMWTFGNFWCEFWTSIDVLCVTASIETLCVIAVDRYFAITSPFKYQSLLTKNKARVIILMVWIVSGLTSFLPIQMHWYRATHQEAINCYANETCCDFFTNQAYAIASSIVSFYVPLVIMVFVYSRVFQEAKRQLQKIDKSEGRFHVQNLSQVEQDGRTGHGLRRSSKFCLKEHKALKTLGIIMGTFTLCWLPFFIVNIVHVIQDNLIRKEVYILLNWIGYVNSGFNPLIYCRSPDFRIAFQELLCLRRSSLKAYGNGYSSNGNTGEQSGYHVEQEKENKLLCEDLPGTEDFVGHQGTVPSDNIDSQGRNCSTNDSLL
D(2) dopamine receptor (Homo sapiens), sequence (P14416 whole entry, looked up): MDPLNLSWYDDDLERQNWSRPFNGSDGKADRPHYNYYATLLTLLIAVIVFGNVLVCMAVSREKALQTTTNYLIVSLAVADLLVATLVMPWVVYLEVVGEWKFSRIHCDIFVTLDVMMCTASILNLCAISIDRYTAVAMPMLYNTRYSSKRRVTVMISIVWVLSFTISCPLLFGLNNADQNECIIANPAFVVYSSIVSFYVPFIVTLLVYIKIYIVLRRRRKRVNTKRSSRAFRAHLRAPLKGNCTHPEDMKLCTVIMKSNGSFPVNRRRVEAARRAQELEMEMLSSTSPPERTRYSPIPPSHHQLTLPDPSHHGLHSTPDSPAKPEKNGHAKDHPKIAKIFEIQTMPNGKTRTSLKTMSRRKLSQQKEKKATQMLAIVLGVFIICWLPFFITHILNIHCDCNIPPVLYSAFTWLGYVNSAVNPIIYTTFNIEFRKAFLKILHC
Muscarinic acetylcholine receptor M1 (Homo sapiens), sequence (P11229 whole entry, looked up): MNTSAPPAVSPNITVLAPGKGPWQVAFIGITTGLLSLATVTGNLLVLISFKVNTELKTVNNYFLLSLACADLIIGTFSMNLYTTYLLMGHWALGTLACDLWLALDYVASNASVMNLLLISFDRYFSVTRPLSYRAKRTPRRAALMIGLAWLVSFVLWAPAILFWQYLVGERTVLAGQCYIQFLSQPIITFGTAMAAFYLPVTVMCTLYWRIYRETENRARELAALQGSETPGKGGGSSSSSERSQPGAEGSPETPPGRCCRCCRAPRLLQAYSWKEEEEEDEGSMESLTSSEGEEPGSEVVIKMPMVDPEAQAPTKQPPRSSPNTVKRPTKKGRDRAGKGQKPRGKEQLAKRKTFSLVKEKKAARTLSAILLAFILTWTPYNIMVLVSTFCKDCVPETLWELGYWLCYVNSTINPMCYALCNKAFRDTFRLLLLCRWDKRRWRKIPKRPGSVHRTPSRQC

For `COC(C)(C)CCC[C@H](C)C/C=C/C(C)=C/C(=O)OC(C)C`, in test [1], the Potency was 61.1 µM (active). Also, the Potency entry in test [2], in test [3], in [4], in [5], in test [6] and in test [7] was “inactive” in each case. Further, the Potency result in test [8], in [9], in test [10], in [11], in [12] and in [13] was “inactive” in each case. In addition, the Potency result in [14] is “inactive”.
As to `CCCCN(CCCC)C(=S)S`, the Potency in test [1] is 68.6 µM (active). In addition, the Potency result in test [2], in [3], in test [4], in test [15], in test [5] and in [6] was “inactive” each time. Besides, the Potency result in test [7], in [8], in test [9], in [10], in test [16] and in test [13] was “inactive” throughout. In addition, the Potency entry in test [14] was “inactive”.
As to `CS/C(C)=N/OC(=O)N(C)SN(C)C(=O)O/N=C(\C)SC`, the Potency in test [1] is 68.6 µM (active); in test [8], 43.6 µM (active). For the same compound, the Potency result in [2], in test [3], in test [4], in test [15], in test [5] and in [6] was “inactive” in each case. Further, the Potency result in test [17], in [7], in [9], in test [10], in test [16] and in test [18] was “inactive” throughout. For the same compound, the Potency entry in [11], in test [12] and in test [13] was “inactive” throughout.
For the compound `COP(=S)(OC)Oc1ccc([N+](=O)[O-])cc1Cl`, the Potency result in test [1], in [2], in [3], in [4], in test [15] and in [5] was “inactive” throughout. In addition, the Potency result in [6], in [17], in test [7], in test [8], in test [10] and in test [16] was “inactive” in each case. For the same compound, the Potency result in test [18], in test [11] and in [14] was “inactive” throughout.
For the compound `OCC(c1ccc(Cl)cc1)c1ccc(Cl)cc1`, the Potency result in test [1], in test [2], in [3], in [19], in test [20] and in test [15] was “inactive” in each case. Further, the Potency result in test [5], in test [6], in [17], in test [8], in test [10] and in [13] was “inactive” in each case. Besides, in test [14], the Potency result was “inactive”. The Potency was 7.48 µM (active) in [7] and 42.1 µM (active) in test [9].
As for `CC(C)(C)c1cc([N+](=O)[O-])cc(C(C)(C)C)c1O`, the Potency in [1] was 34.4 µM (active). The Potency result in [2], in test [3], in test [19], in test [20], in test [15] and in test [5] was “inactive” throughout. The Potency entry in [6], in test [7], in [8], in test [10], in test [12] and in test [13] was “inactive” throughout. For the same compound, in [14], the Potency entry was “inactive”.
With `Cc1ccc(-c2c(Cl)nc(C#N)n2S(=O)(=O)N(C)C)cc1`, the Potency in test [1] is 9.68 µM (active). Also, the Potency entry in test [2], in test [3], in test [19], in test [20], in test [15] and in test [5] was “inactive” throughout. Moreover, the Potency entry in [6], in [7], in [8], in test [9], in test [10] and in test [11] was “inactive” in each case. The Potency entry in test [13] and in test [14] was “inactive” throughout.
Take `CCC(C)(C)C(=O)OC1=C(c2ccc(Cl)cc2Cl)C(=O)OC12CCCCC2`: the Potency in test [1] is 9.69 µM (active). The Potency result in [2], in [3], in test [4], in test [20], in test [15] and in test [5] was “inactive” in each case. Further, the Potency entry in test [17], in test [7], in test [8], in test [9], in [11] and in [12] was “inactive” in each case. Also, the Potency entry in test [14] is “inactive”.
